In test [1] the target is T1, Thyroid hormone receptor alpha (Rattus norvegicus) + Thyroid hormone receptor beta (Rattus norvegicus) (UniProt P18113+P63059). Briefly: TOX21_TR_LUC_GH3_Agonist_Followup: Tox21 GH3 Thyroid Hormone Receptor Agonism Luciferase Follow-Up Assay (AID 2283939). The method in brief:
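Agonist-mode confirmatory run: 15 concentrations (5 nM to 92 uM final) on GH3 rat pituitary cells, 24 h at 37C/5% CO2, T3 as positive control. Luminescence read with ONE-Glo after 30 min.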

For test [2], the target named is THRA (gene 7067) (UniProt P10827). Briefly: TOX21_TRA_COA_Agonist_Followup_ratio: Tox21 Thyroid Hormone Receptor alpha Agonism through Coactivator Recruitment Follow-Up Assay, Ratio (AID 2283948; active means hit-call score of the fitted dose curve at least 0.9, where 1 is the maximum; inactive means score below 0.9). The procedure, abridged:
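Cell-free TR-FRET: GST-tagged TRα LBD (2.5 nM) with 0.10% BSA and compound, then fluorescein-SRC-2 peptide (200 nM) and Tb-anti-GST antibody (2 nM). Readout 520:495 nm ratio (ex 340 nm), normalized to DMSO (0%) and T3 (100%).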

Test [3] concerns the target THRB (gene 7068) (UniProt P10828). As to the kind of experiment: TOX21_TRB_BLA_Agonist_Followup_ratio: Tox21 Thyroid Hormone Receptor beta Agonism Beta-lactamase (BLA) Follow-Up Assay, Ratio (AID 2283954). The method in brief:
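Agonist mode: compounds (11-point, triplicate) incubated 18 h with HEK293T cells carrying GAL4-DBD/human TRβ-LBD and UAS-β-lactamase. Blue/green (460/530 nm) FRET ratio read after 2 h CCF4-AM loading; CellTiter-Glo viability run in the same plates.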

The target is the same in test [4]. As to the kind of experiment: TOX21_TRB_COA_Agonist_Followup_ratio: Tox21 Thyroid Hormone Receptor beta Agonism through Coactivator Recruitment Follow-Up Assay, Ratio (AID 2283963; active means hit-call score of the fitted dose curve at least 0.9, where 1 is the maximum; inactive means score below 0.9). The method in brief: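 Agonism is measured as coactivator recruitment in a purified-protein TR-FRET format, using GST-TRβ LBD at 5.0 nM, fluorescein-SRC-2 peptide at 200 nM and Tb-labeled anti-GST antibody at 2 nM. Values are 520:495 nm ratios relative to DMSO (0%) and T3 (100%).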

In test [5] the target is Retinoic acid receptor RXR-alpha (Homo sapiens) (UniProt P19793). Briefly: TOX21_TR_RXR_BLA_Agonist_Followup_ratio: Tox21 Thyroid Hormone Receptor beta Retinoid X Receptor alpha (RXRa) Agonism Beta-lactamase (BLA) Follow-Up Assay, Ratio (AID 2283968). The method in brief:
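Agonist mode: compounds given to RXRa-bla HEK293T cells at 11 concentrations, triplicate, 16 h at 37C/5% CO2. Readout is the 460:530 nm blue/green ratio after 2 h substrate loading at room temperature; DMSO baseline, 9-cis retinoic acid control.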

The nature of test [6]: TOX21_TR_RXR_BLA_Agonist_Followup_viability: Viability Assessment in the Tox21 Thyroid Hormone Receptor beta Retinoid X Receptor alpha (RXRa) Agonism Beta-lactamase (BLA) Follow-Up Assay (AID 2283970). The procedure, abridged: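 CellTiter-Glo ATP luciferase read-out of cell viability, multiplexed with the beta-lactamase reporter run. RXRa-bla HEK293T cells in charcoal-stripped serum medium were exposed 16 h at 37C; data fitted both directions relative to DMSO.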

Test [7] addresses PGR (gene 5241) (UniProt P06401). Briefly: TOX21_PR_BLA_Followup_Antagonist_ratio: Tox21 HEK293 Progesterone Receptor (PR) Antagonism Beta-lactamase Follow-Up Assay, Ratio (AID 2283934).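 Further: PR-UAS-bla HEK293T cells stimulated with 1 nM R5020 agonist for 16 hr.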 The method in brief: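 Readout is the blue/green (ch2/ch1) substrate cleavage ratio after 2 hours at room temperature, following 16 hr co-treatment of PR-bla HEK293T cells with compound and 1nM promegestone. Multiplexed CellTiter-Glo viability flags cytotoxicity; DMSO baseline.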

Test [8] is described as follows: TOX21_PR_BLA_Followup_Agonist_viability: Viability Assessment in the Tox21 HEK293 Progesterone Receptor (PR) Agonism Beta-lactamase Follow-Up Assay (AID 2283935).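 Further: signal loss means lower viability so actives are cytotoxic.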 The method in brief: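 Run multiplexed with the beta-lactamase FRET read, this endpoint measures ATP by CellTiter-Glo luminescence (30 min, room temperature). PR-UAS-bla HEK293T cells received compound 6 hr after plating and were then incubated 16 hr at 37C in 2% stripped serum.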

A short description of test [9]: TOX21_PR_BLA_Followup_Antagonist_viability: Viability Assessment in the Tox21 HEK293 Progesterone Receptor (PR) Antagonism Beta-lactamase Follow-Up Assay (AID 2283936).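 Further: cells exposed to compound with R5020 agonist for 16 h; hits lower the luminescence signal meaning cytotoxicity.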 The procedure, abridged: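 PR-UAS-bla HEK293T cells in medium with 2% charcoal-stripped FBS were treated with compounds plus R5020 for 16 hr at 37C. After the beta-lactamase read, CellTiter-Glo was added to the same wells and luminescence read after 30 min at room temperature.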

The target of test [10] is PGR (gene 5241) (UniProt P06401). As to the kind of experiment: TOX21_PR_LUC_Followup_Antagonist: Tox21 HEK293 Progesterone Receptor (PR) Antagonism Luciferase Follow-Up Assay (AID 2283938).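 Further: curve fitted upward as signal gain over DMSO baseline despite antagonist label.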 The procedure, abridged: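 HEK293-PR-A-luc cells, 3,000/well, preincubated 5 h at 37C before compound addition in DMSO; 16 h compound exposure at 37C. ONE-Glo luciferase luminescence read after 30 min at room temperature, fitted relative to DMSO baseline.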

Test [11] in a line: TOX21_PR_LUC_Followup_Agonist_viability: Viability Assessment in the Tox21 HEK293 Progesterone Receptor (PR) Agonism Luciferase Follow-Up Assay (AID 2283941).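 Further: loss of signal means cytotoxicity so actives lower viability.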 The method in brief:
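Cytotoxicity counter-readout in the PR-A luciferase reporter line HEK293, with 16 h compound exposure at 37C after cells were cultured in charcoal-stripped serum. Cellular ATP quantified by CellTiter-Glo luminescence.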

Test [12] addresses PGR (gene 5241) (UniProt P06401). Briefly: TOX21_PR_BLA_Followup_Agonist_ratio: Tox21 HEK293 Progesterone Receptor (PR) Agonism Beta-lactamase Follow-Up Assay, Ratio (AID 2283933). The procedure, abridged:
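Beta-lactamase reporter readout: ratio of cleaved (ch2) to uncleaved (ch1) substrate after 2 h room-temperature loading, following 16 h compound exposure at 37C. Cells were PR-UAS-bla HEK293T in 2% charcoal-stripped FBS medium. Viability was multiplexed by CellTiter-Glo.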

Test [13] has the same target. As to the kind of experiment: TOX21_PR_LUC_Followup_Agonist: Tox21 HEK293 Progesterone Receptor (PR) Agonism Luciferase Follow-Up Assay (AID 2283937; active means hit-call score of the fitted dose curve at least 0.9, where 1 is the maximum; inactive means score below 0.9). The method in brief:
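Agonism scored as luciferase induction over DMSO, read by ONE-Glo after 30 min at RT. Compounds were incubated 16 h at 37C on HEK293-PR-A-luc cells (3,000/well, pre-plated 5 h) previously grown 5 days in charcoal-stripped serum.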

A short description of test [14]: TOX21_PR_LUC_Followup_Antagonist_viability: Viability Assessment in the Tox21 HEK293 Progesterone Receptor (PR) Antagonism Luciferase Follow-Up Assay (AID 2283940). The method in brief: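 Viability counter-readout: cellular ATP measured by luciferase luminescence after 16 h compound exposure at 37C of HEK293-PR-A-luc cells, which had been cultured in charcoal-stripped serum and seeded 5 h beforehand.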

The target of test [15] is T1, Thyroid hormone receptor alpha (Rattus norvegicus) + Thyroid hormone receptor beta (Rattus norvegicus). As to the kind of experiment: TOX21_TR_LUC_GH3_Antagonist_Followup: Tox21 GH3 Thyroid Hormone Receptor Antagonism Luciferase Follow-Up Assay (AID 2283942). The procedure, abridged:
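In a GH3 luciferase reporter line, test chemicals spanning 92 uM to 5nM final are co-incubated 24 h with 1.0 nM T3. Activity is expressed as relative luminescence units and analysed relative to DMSO.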

For test [16], the target named is THRA (gene 7067) (UniProt P10827). As to the kind of experiment: TOX21_TRA_COA_Antagonist_Followup_ratio: Tox21 Thyroid Hormone Receptor alpha Antagonism through Coactivator Recruitment Follow-Up Assay, Ratio (AID 2283953). The procedure, abridged:
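GST-TRα LBD 2.5 nM, BSA 0.10%, + cpd; then FITC-SRC-2 peptide 200 nM + Tb-anti-GST Ab 2 nM. TR-FRET ratio 520/495 nm. Norm: DMSO = 0%, T3 = 100%.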

Test [17] can be described thus: TOX21_TRB_BLA_Antagonist_Followup_viability: Viability Assessment in the Tox21 Thyroid Hormone Receptor beta Antagonism Beta-lactamase (BLA) Follow-Up Assay (AID 2283961). The procedure, abridged:
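HEK293T cells with GAL4-human TRβ LBD and UAS-bla reporter, 3,000 cells/well in 2% charcoal-stripped FBS medium; 11-point concentrations in triplicate, 18 h at 37C. Viability from ATP by CellTiter-Glo luminescence, 30 min RT, same plates.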

For test [18], the target named is THRB (gene 7068) (UniProt P10828). Briefly: TOX21_TRB_COA_Antagonist_Followup_ratio: Tox21 Thyroid Hormone Receptor beta Antagonism through Coactivator Recruitment Follow-Up Assay, Ratio (AID 2283967). The method in brief:
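Coactivator (SRC-2) recruitment to purified GST-TRβ ligand-binding domain is monitored by terbium-to-fluorescein energy transfer, emission ratio 520:495 nm. DMSO wells define 0% and T3 wells 100% activity.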

The target in test [19] is Retinoic acid receptor RXR-alpha (Homo sapiens) (UniProt P19793). Briefly: TOX21_TR_RXR_BLA_Antagonist_Followup_ratio: Tox21 Thyroid Hormone Receptor beta Retinoid X Receptor alpha (RXRa) Antagonism Beta-lactamase (BLA) Follow-Up Assay, Ratio (AID 2283972). The procedure, abridged: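 RXRa-UAS-bla HEK293T cells, 2,500/well in phenol red-free DMEM with 2% charcoal-stripped FBS, 5 h attachment, then compounds (11 concentrations, triplicate) for 16 h at 37C; FRET-B/GCCF4-AM substrate 2 h RT; 460:530 nm ratio, loss of signal vs DMSO.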

A short description of test [20]: TOX21_TR_RXR_BLA_Antagonist_Followup_viability: Viability Assessment in the Tox21 Thyroid Hormone Receptor beta Retinoid X Receptor alpha (RXRa) Antagonism Beta-lactamase (BLA) Follow-Up Assay (AID 2283979). The method in brief: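 RXRa-UAS-bla HEK293T cells seeded 2,500/well in phenol red-free DMEM with 2% charcoal-stripped FBS, attached 5 h, then exposed to compounds at 11 concentrations in triplicate for 16 h at 37C/5% CO2. Viability read by CellTiter-Glo ATP luminescence; bidirectional fit versus DMSO.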

Molecules are shown by their SMILES. Records with an inconclusive call do not appear. Calls of active or inactive are those of the source. How the source made its calls, unless noted: active means hit-call score of the fitted dose curve at least 0.9, where 1 is the maximum; inconclusive means response in the unintended direction; inactive means score below 0.9.

Sequence of THRB (gene 7068) (P10828 whole entry, looked up, the tested form may be a part): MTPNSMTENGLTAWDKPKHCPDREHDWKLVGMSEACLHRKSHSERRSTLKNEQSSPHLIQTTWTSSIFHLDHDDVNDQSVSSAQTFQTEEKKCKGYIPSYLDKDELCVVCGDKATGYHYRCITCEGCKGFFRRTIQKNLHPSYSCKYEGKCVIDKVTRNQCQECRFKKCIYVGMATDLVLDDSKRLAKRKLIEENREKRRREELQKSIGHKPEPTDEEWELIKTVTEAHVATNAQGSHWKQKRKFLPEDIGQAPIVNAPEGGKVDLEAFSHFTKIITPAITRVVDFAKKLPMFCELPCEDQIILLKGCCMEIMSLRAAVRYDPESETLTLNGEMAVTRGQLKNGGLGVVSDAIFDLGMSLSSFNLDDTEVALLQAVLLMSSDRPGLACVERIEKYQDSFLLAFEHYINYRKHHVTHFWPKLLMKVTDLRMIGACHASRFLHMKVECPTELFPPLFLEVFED
Sequence of PGR (gene 5241) (P06401 whole entry, looked up): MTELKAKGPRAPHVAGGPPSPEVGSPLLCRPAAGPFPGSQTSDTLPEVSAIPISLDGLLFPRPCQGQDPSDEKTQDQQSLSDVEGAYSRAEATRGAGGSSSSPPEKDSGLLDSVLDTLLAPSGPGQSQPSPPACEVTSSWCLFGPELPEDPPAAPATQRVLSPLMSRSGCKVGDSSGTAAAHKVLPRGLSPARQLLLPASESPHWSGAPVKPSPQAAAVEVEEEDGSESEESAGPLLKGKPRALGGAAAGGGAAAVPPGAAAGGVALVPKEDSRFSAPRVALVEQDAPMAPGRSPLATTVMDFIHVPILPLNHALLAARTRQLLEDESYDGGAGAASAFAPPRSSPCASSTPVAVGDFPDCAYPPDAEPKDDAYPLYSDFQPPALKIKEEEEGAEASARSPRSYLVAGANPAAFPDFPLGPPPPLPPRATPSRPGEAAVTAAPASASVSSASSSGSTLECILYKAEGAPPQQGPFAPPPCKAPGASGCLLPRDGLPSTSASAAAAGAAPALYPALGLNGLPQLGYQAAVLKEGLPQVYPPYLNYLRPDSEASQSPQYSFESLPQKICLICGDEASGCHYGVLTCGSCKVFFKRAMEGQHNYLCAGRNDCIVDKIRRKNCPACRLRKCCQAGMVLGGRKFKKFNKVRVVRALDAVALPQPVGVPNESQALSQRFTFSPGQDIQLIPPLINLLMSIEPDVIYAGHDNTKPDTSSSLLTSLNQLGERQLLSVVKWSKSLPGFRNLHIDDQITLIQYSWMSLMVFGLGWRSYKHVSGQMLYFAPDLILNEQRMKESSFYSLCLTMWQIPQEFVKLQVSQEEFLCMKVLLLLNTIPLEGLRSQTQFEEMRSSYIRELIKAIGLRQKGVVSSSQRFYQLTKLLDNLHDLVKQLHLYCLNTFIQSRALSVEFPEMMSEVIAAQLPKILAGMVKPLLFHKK
Sequence of THRA (gene 7067) (P10827 whole entry, looked up, the tested form may be a part): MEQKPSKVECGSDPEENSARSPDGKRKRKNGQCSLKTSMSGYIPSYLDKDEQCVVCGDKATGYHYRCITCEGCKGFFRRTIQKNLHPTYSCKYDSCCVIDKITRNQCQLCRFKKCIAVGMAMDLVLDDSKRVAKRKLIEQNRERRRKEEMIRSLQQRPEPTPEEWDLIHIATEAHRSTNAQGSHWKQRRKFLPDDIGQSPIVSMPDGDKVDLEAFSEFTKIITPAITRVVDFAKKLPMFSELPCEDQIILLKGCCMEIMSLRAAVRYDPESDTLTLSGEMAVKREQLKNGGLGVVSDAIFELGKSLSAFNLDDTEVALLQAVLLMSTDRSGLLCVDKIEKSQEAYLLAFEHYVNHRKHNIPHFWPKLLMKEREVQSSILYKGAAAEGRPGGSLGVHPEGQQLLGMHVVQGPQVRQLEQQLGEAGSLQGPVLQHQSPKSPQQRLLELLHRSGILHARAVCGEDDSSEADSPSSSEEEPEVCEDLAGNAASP
Sequence of Retinoic acid receptor RXR-alpha (Homo sapiens) (P19793 whole entry, looked up): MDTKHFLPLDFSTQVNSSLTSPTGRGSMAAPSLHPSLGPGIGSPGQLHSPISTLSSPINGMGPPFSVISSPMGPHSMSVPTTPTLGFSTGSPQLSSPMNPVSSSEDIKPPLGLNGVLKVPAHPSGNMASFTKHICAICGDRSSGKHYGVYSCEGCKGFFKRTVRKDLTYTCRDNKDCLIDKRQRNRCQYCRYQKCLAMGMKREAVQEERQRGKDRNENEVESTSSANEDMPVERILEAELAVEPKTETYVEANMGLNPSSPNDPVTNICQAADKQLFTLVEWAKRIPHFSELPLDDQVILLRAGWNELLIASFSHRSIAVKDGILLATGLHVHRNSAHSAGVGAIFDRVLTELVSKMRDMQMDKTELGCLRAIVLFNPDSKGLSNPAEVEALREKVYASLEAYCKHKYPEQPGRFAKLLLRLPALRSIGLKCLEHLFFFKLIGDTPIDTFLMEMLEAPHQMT
T1 sequence (P63059 whole entry, looked up): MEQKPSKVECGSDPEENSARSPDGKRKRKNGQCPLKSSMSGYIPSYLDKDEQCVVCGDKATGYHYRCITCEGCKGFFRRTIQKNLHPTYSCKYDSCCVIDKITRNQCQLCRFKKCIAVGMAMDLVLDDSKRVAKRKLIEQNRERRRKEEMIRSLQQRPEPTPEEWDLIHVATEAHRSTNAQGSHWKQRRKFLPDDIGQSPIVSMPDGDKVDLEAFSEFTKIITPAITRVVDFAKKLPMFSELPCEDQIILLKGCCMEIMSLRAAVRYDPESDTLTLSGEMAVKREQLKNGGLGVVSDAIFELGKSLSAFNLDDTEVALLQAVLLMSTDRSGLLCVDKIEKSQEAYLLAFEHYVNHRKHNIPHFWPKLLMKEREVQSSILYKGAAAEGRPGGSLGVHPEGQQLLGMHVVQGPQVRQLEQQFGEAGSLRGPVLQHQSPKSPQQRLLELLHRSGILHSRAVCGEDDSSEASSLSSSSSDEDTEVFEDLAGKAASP
T1 sequence (P18113 whole entry, looked up): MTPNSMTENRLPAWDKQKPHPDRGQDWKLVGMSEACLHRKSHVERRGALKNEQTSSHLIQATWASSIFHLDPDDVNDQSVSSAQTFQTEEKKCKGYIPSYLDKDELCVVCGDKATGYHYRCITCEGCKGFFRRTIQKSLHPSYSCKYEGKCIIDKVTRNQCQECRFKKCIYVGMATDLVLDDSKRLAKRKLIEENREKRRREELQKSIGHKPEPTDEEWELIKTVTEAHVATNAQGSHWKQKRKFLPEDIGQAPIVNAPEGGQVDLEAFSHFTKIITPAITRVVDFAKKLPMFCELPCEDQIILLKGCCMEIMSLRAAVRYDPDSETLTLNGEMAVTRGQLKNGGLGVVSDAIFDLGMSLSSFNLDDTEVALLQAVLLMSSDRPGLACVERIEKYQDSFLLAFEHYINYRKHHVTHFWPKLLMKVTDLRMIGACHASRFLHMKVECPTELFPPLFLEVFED

For the compound `Nc1ncn([C@H]2C[C@H](O)[C@@H](CO)O2)c(=O)n1`, the outcome (in test [1]; with THRA (gene 7067) [2]; in the test with THRB (gene 7068) [3]; with THRB (gene 7068) [4]; in [5]; in test [6]) was inactive.
Take `C[C@]12CCC(=O)C=C1CC[C@H]1[C@@H]3CC[C@](O)(C(=O)CO)[C@@]3(C)C[C@H](O)[C@@]12F`: the result (with PGR (gene 5241) [7]; in test [8]; in test [9]; in the test with PGR (gene 5241) [10]; in test [11]) was inactive.
As for `C/C=C(/C(=C/C)c1ccc(OC(C)=O)cc1)c1ccc(OC(C)=O)cc1`, the outcome (in the test with PGR (gene 5241) [12]; in test [8]; in test [9]; with PGR (gene 5241) [13]; in [14]) was inactive. Besides, the AC50 (usually the concentration giving half of the maximal activity seen) was 9.64 µM (active) in the test with PGR (gene 5241) [7] and 14.7 µM (active) with PGR (gene 5241) [10].
With `COc1cc(NCc2ccc3nc(N)nc(N)c3c2C)cc(OC)c1OC`, the outcome (in [15]; with THRA (gene 7067) [16]; in the test with THRB (gene 7068) [18]) was inactive. Further, the AC50 was 1.46 µM (active) in test [17], 1.76 µM (active) in [19] and 1.77 µM (active) in [20].
Consider `C[C@@H]1CC(=O)NN=C1c1ccc(NN=C(C#N)C#N)cc1`, for which the outcome (in the test with PGR (gene 5241) [12]; in test [8]; in test [9]; with PGR (gene 5241) [13]; in test [14]; in [11]) was inactive. Further, the AC50 is 17.3 µM (active) in the test with PGR (gene 5241) [7] and 3.22 µM (active) in the test with PGR (gene 5241) [10].
As for `CCC(=O)O[C@]1(C(=O)COC)[C@@H](C)C[C@H]2[C@@H]3CCC4=CC(=O)C=C[C@]4(C)C3(F)[C@@H](O)C[C@@]21C` (stereo not given in full), the AC50 in the test with PGR (gene 5241) [12] was 0.468 µM (active); in the test with PGR (gene 5241) [13], 0.0067 µM (active). Further, the result (with PGR (gene 5241) [7]; in test [8]; in test [9]; with PGR (gene 5241) [10]; in test [14]; in test [11]) was inactive.

Values taken from PubChem BioAssay (EPA / NIEHS).
